In PubChem BioAssay AID485364 (National Center for Advancing Translational Sciences (NCATS), 2010) one finds Potency data, which are given here for 60 molecules.

Among all 360,000 compounds or so, about 11,000 (3.1%) were called active. A call without a number means that no potency is given here. Another 4% or so got no clear call; they are omitted. Calls come from the whole dose curve; as a rule, active = well fitted inhibition curve with a large enough effect; inconclusive = small, poorly fitted or top-dose-only effect; inactive = no such curve, though single readings can be large or run the other way. Many of the other results were omitted from the sample, so actives are more common in it than they were.
Potency is the fitted concentration of half-maximal effect.

This assay has as its target Schistosoma mansoni thioredoxin glutathione reductase (TGR) (UniProt Q962Y6). Briefly: qHTS Assay for the Inhibitors of Schistosoma Mansoni Peroxiredoxins. Note: nearly all actives have a fitted effect of over 60% in size. Particulars: purified TGR, DTNB reduction, TNB absorbance 405 nm; series mostly up to 114 µM. The essentials:
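First, TGR (20 nM dispensed) and NADPH were mixed with compound. Second, a 15 min room-temperature incubation followed. Third, further NADPH and then DTNB were added to start the reaction. Finally, TNB absorbance was monitored kinetically.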
A general note: Quantitative high-throughput screening tests each substance at several concentrations.
For the molecule `CSc1ccccc1NC(=O)COC(=O)CCCOc1ccc(C)cc1`, the Potency entry is “inactive”.

On to `C=CCn1c(SCc2ccc(C(=O)NCCO)cc2)nc2ccccc2c1=O`, for which the Potency result was “inactive”. As to `Cn1c(SCc2c(F)cccc2Cl)nnc1-c1cnccn1`, the Potency entry is “inactive”. For `Cc1noc(/C=C/c2ccco2)c1S(=O)(=O)N1CCC(C(=O)N2CCc3ccccc32)CC1`, the Potency is 44.7 µM (active). The figure for `Cc1ccc(/C=C/C(=O)O)cc1S(=O)(=O)N1CCC(Cc2ccccc2)CC1` is 25.1 µM (active); for `CCOc1ccc2nc(N3CCC(C(=O)Nc4cc(C)ccc4C)CC3)sc2c1` it is “inactive”.

Regarding `COc1ccc(CNC(=O)CSc2n[nH]c(-c3ccc(F)cc3)n2)cc1`, the Potency result is “inactive”.

Turning to `CNC(=O)c1ccc(-c2nc(CN3CCc4ccccc43)c(C)o2)cc1`, the Potency entry was “inactive”. The figure for `Cc1ccc(Cn2c(C)c3cnn(CC(=O)NCc4ccccn4)c(=O)c3c2C)cc1` is 35.5 µM (active); for `CC(C)(O)C(=O)NN(C(=O)c1ccccc1)c1cccc(Br)c1` it is “inactive”.

As for `CCC(=O)N1CCc2cc(Br)cc(S(=O)(=O)CCC(=O)N3CCN(c4ccc(F)cc4)CC3)c21`, the Potency entry was “inactive”.

As for `CCN1C(=O)[C@H]2[C@@H](c3ccc(SC4CCCCC4)c(OC)c3)N[C@@](Cc3ccccc3)(C(=O)OC)[C@H]2C1=O`, the Potency result was “inactive”. As to `Cc1ccc(F)cc1S(=O)(=O)N1CCC(c2nc3ccccc3s2)CC1`, the Potency result was “inactive”. The figure for `Cc1ccccc1N1C(=O)C2ON(c3ccccc3)C(c3ccncc3)C2C1=O` (stereo not given) is 44.7 µM (active); for `COc1ccc(CNC(=O)c2ccc(NC(=O)N3CC4CCCN4c4ccccc43)cc2)cc1` (stereo not given) it is “inactive”; for `CCOC(=O)c1ccc(NC(=O)CC2C(=O)N(c3ccccc3)C(=O)N2Cc2cccs2)cc1` (stereo not given) it is “inactive”. The figure for `O=C(CCS(=O)(=O)c1ccccc1)Nc1nc2c(s1)CCCC2` is 50.1 µM (active). The entry for `CC(CN1CCOCC1)c1ccccc1` (stereo not given) is “inactive”; for `Cc1ccc(CNC(=O)Cn2cnc(S(=O)(=O)N3CCCCC3)c2)o1` it is “inactive”. Consider `CCOc1ccc(C2C(C(=O)Nc3ccc(Cl)cc3)=C(C)Nc3nc(C(F)(F)F)nn32)cc1` (stereo not given), for which the Potency result was “inactive”.

For the molecule `Cc1ccc(-n2ncc3c(=O)[nH]cnc32)c(C)c1`, the Potency result is “inactive”. The figure for `Cc1cnc(C(=O)Oc2cccc(Cl)c2Cl)cn1` is 22.4 µM (active); for `N#Cc1ccc(-c2cccs2)nc1SCc1ccc(Br)cc1` it is “inactive”; for `Cc1oc(-c2ccccc2F)nc1CS(=O)CC(=O)NCCN1CCCCC1C` (stereo not given) it is “inactive”.

As to `C=CCc1c(C)nc2cc(-c3ccccc3)[nH]n2c1=O`, the Potency entry is “inactive”. The entry for `CCCC(NS(=O)(=O)c1ccc(OC)cc1)C(=O)O` (stereo not given) is “inactive”. Regarding `CCN(CC(=O)NC(=O)NCc1ccccc1)Cc1nc2ccccc2c(=O)[nH]1`, the Potency was 89.1 µM (active). The entry for `O=c1cc(-c2ccccc2)nc(N2CCCCC2)[nH]1` is “inactive”.

For the molecule `Cc1ccc(N=C2NC(=O)/C(=C/C=C/c3ccco3)S2)cc1C`, the Potency was 44.7 µM (active).

`CC(C)NC(=O)C1CCC(Cn2c(=O)c3sccc3n(Cc3ccc(F)cc3)c2=O)CC1` (stereo not given): the Potency entry was “inactive”. The entry for `Cc1ccccc1C(=O)Nc1nnc(S(=O)(=O)N(C)c2ccc(Cl)cc2)s1` is “inactive”. Take `O=C(NC1CC(=O)N(c2ccc(Cl)cc2)C1)C1CCCC1` (stereo not given): the Potency result is “inactive”. As for `CCOc1ccc(N(CC)S(=O)(=O)N2CCCC(C(=O)NCc3ccc(Cl)cc3)C2)cc1` (stereo not given), the Potency result was “inactive”. The entry for `Cc1ccc2nc(COc3ccc(NC(=O)COc4ccccc4F)cc3)cc(=O)n2c1` is “inactive”; for `CCN(CC)c1nn2c(=O)c(C(=O)NCCc3ccccc3)cnc2s1` it is “inactive”; for `CC(=O)c1cc(-c2ccccc2)n(CC(=O)NC2CCCCC2)c1C` it is “inactive”. With `C=CCN(N=Nc1cccc([N+](=O)[O-])c1)c1cccc([N+](=O)[O-])c1`, the Potency is 20 µM (active).

Turning to `Cc1c(CNC(C)c2ccccc2)c(C(=O)O)c(C)n1Cc1c(F)cccc1Cl` (stereo not given), the Potency entry was “inactive”. The entry for `C/C(=N\Nc1ncc(Cl)cc1Cl)c1ccc(S(=O)(=O)NCc2ccco2)cc1` is “inactive”; for `CC(C)(CCl)C(=O)Nc1ccc(Sc2ccc(F)cc2)cc1` it is “inactive”; for `O=C(O)c1ccc(Nc2nc(-c3ccccc3)c3cc(Br)ccc3n2)cc1` it is “inactive”.

As to `CN(Cc1cccs1)C(=O)Cc1c[nH]c2ccccc12`, the Potency entry is “inactive”. The figure for `COc1cccc2sc(N(CCCN(C)C)C(=O)CCS(=O)(=O)c3ccccc3)nc12` is 2 µM (active).

In the case of `COc1ccc(CCNC(=O)CCCCn2c(=O)c3ccccc3n(Cc3ccccc3C)c2=O)cc1OC`, the Potency result is “inactive”.

Regarding `CC(C)N1C(=O)N(c2ccccc2)C(C)(O)CC1(C)C` (stereo not given), the Potency result is “inactive”.

Turning to `CCN(CC)c1cc(NC2CCCCC2)c2c3c(onc13)-c1ccccc1C2=O`, the Potency entry was “inactive”. The entry for `Cc1nnc(NC(=O)C(c2ccccc2)c2ccccc2)s1` is “inactive”.

In the case of `COc1ccc(C(=O)Nc2ccc(-n3nncc3-c3ccccc3)cc2)cc1OC`, the Potency result is “inactive”. The figure for `COC(=O)C1=C(C)N(C(C)c2ccccc2)C(=O)/C1=C\c1ccco1` (stereo not given) is 31.6 µM (active). `CCCNc1ncnc2c1c(-c1ccccc1)cn2-c1ccc(OCC)cc1`: the Potency entry was “inactive”. As to `O=C1CSC(=S)N1/N=C/c1ccc(O)c([N+](=O)[O-])c1`, the Potency was 3.55 µM (active).

With `CCc1ccccc1N(C)C(=O)C1CCCN(c2ncnc3onc(-c4ccc(F)cc4)c23)C1` (stereo not given), the Potency result was “inactive”. The entry for `Cc1cc(C)cc(-n2c(SCC(=O)NCC3CCCO3)nc3c([nH]c4ccccc43)c2=O)c1` (stereo not given) is “inactive”. The entry for `COc1ccc(C(=O)NCc2nnc(SCCOc3ccccc3)n2C)cc1` is “inactive”; for `Cc1cc(C)c2oc(C(=O)Nc3ccc(S(=O)(=O)N(C)c4ccccc4)cc3)cc(=O)c2c1` it is “inactive”; for `Oc1ccccc1-c1nc(/C=C/c2ccc(F)cc2)no1` it is “inactive”. The figure for `Cc1ccc(-c2nc(CS(=O)CC(=O)NC3CCCC3)c(C)o2)cc1` (stereo not given) is 22.4 µM (active); for `Cc1ccc(C(C(=O)NCc2ccco2)N(CC2CCCO2)C(=O)Cn2nnc3ccccc32)cc1` (stereo not given) it is “inactive”. Take `CCc1ccc(S(=O)(=O)c2nnn3c2nc(NCc2ccccc2OC)c2cc(Cl)ccc23)cc1`: the Potency entry is “inactive”. The entry for `Cc1nn(Cc2ccc(F)cc2)c(C)c1NC(=O)c1cc(CC(C)C)on1` is “inactive”.
